# HT1080 IDH1KD tx – kills HT-1080 cells with IDH1 knockdown; hit rate 2% among 360,000; Potency, µM (top dose mostly 46.1 µM), inactives show top-dose activity, negative = toxicity, hits mostly cytotoxic; HT-1080 IDH1 knockdown viability, ATP luminescence, 48 h; AID 686971;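 also: 0% = DMSO wells and -100% = cell-free medium wells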
#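 HT-1080-IDH1KD cells (IDH1 knocked down), 750/well in RPMI with 5% FBS, treated with compound 48 h at 37 degrees C. Viability by CellTiter-Glo luminescence, normalised to DMSO and no-cell wells; concentration-response curves classed.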
# KB-3-1 cytotox – KB-3-1 parental cell cytotoxicity | KB-3-1 viability, CellTiter-Glo ATP luminescence, 72 h | Potency, µM (doses to about 46.1 µM), most hits filed as cytotoxic | hit rate 1.4% among 400,000; also: % is scaled to controls: 0 for no effect and ±100 for the full control effect; nearly all actives have a fitted effect of over 60% in size
#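 Cytotoxicity in the drug-sensitive parental line KB-3-1 was scored as loss of CellTiter-Glo luminescence following 72 h incubation with compound. Values come from curve fitting of normalized concentration-response data.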
# SW480 rereplic – induces DNA re-replication in SW480 colon adenocarcinoma cells; AID 624297; Potency, µM (top dose mostly 46.1 µM), for inactives: top-dose re-replication activation, most hits filed as activators; SW480 DNA re-replication, Hoechst DNA content imaging, 48 h; hit rate 1.8% among 340,000; also: % of control where 0% means no effect; nearly all actives have a fitted effect of over 55% in size
#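 Image-based DNA-content assay: after two days of treatment, nuclei were labelled with the DNA dye Hoechst and imaged, and hits were compounds raising the count of nuclei showing high fluorescence intensity.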
# KB-V1 cytotox – KB-V1 MDR subline cytotoxicity; hit rate 3.4% among 400,000; AID 1347076; KB-V1 MDR cells viability, CellTiter-Glo, 72 h; Potency, µM (series often up to 46.1 µM), usual class: cytotoxic; also: % is scaled to controls: 0 for no effect and ±100 for the full control effect; nearly all actives have a fitted effect of over 60% in size
#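 qHTS viability screen in drug-selected KB-V1 MDR cells: 72 h compound treatment at 37 degrees C, ATP luminescence end point.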
# HT1080NT lethal – kills 2HG-producing HT-1080-NT fibrosarcoma cells; HT-1080-NT fibrosarcoma viability, CellTiter-Glo ATP luminescence, 48 h; Potency, µM (series often up to 46.1 µM), for inactives: at the top dose activity, negative = less viability, usual class: cytotoxic; hit rate 1.6% among 360,000; AID 686970;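 also: NT is the 2HG producing partner of a matched IDH1 knockdown line; 0% = DMSO-treated cells and -100% = media-only wells without cells; nearly all actives have a fitted effect of over 55% in size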
#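 HT-1080-NT fibrosarcoma cells (2HG-overproducing), 750 cells/well in RPMI with 5% FBS, dosed after 2 h and incubated 48 h at 37C. CellTiter-Glo luminescence normalized to DMSO and no-cell wells; concentration-response curves fitted and classed.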
# MCF10A rerep – induces DNA re-replication in MCF 10a normal breast cells; MCF 10A DNA re-replication, Hoechst nuclear intensity, 48 h; Potency, µM (highest dose often 46.1 µM), for inactives: top-dose activity, positive = re-replication, hits mostly activators; hit rate 2.9% among 350,000; AID 624296; also: % of control where 0% means no effect; nearly all actives have a fitted effect of over 50% in size
# Active calls of the source: *; i = inactive; u = inconclusive; x = no result given; ! = a repeat was not active; [ ] = another dose, or the depositor's remark. Rows were chosen to be rich in hits. Some 7.9% of all compounds tested hit in one or more screens of this group. Calls follow the shape of the dose curve; as a rule, active = well fitted curve in the direction sought with a large enough effect; inconclusive = small, poorly fitted or top-dose-only effect, or another doubt; inactive = no such curve, though single readings can be large; an effect the other way counts as inactive or inconclusive. Potency is read from the fitted curve at half-maximal effect.
SMILES,HT1080 IDH1KD tx,KB-3-1 cytotox,SW480 rereplic,KB-V1 cytotox,HT1080NT lethal,MCF10A rerep
Cc1ccc2nc(-c3ccc(-c4cccc(Cl)c4)cc3)c(NCc3ccccc3)n2c1,-11%,i,0.33µM*,i,-1%,u
Clc1ccc(-n2ncc3c(NCC4CCCO4)ncnc32)cc1 (stereo not given),u,23µM*,18µM*,12µM*,u,u
Cc1cccc(COCC(Cc2ccccc2)N2CCN(C(=O)c3cccc(Cl)c3)CCC2=O)c1 (stereo not given),-20%,i,u,i,-13%,23%
O=C(NCc1ccc(OC(F)(F)F)cc1)c1cccc2c1C(=O)c1ccc(N3CCCC3)cc1S2(=O)=O,-1%,i,0%,i,u,10%
COc1ccc2c(c1)[nH]c1c(=O)n(/N=C/C3C(C)C=C(C)CC3C)c(=O)[nH]c12 (stereo not given),0%,i,5%,i,-22%,u
Oc1ccccc1C1OCC2(CO1)COC(c1ccccc1O)OC2 (stereo not given),-9%,u,-2%,i,0%,5%
O=C(CSc1nnc(Cn2nnc(-c3ccccc3)n2)n1-c1ccccc1)Nc1ccc(F)cc1,7%,i,-4%,i,7%,0%
CCOc1ccc(CCNC(=O)CN2CCN(Cc3ccc(Cl)cc3)C2=O)cc1OCC,x,i,x,i,x,x
CCOCCCN(C(=O)c1ccco1)C(C(=O)NC1CCCC1)c1cccc(OC)c1OC (stereo not given),-11%,i,u,16µM*,1%,-5%
O=C(Nc1cccnc1)c1ccc(COc2ccccc2Br)o1,10µM*,16µM*,u,u,4.5µM*,21µM*
Cc1ccc(C=Cc2ccccn2)cc1,13%,i,x,i,19%,x
Cc1ccc(-n2c3c(cc(-c4nc(-c5ccc(Cl)cc5)cs4)c2=O)C(=O)CC(C)(C)C3)cc1C,x,i,x,u,x,x
CCN(CC)CCNC(=O)Cc1nn(Cc2ccccc2)c(=O)c2ccccc12,-9%,i,2.3µM*,i,1%,175%
C[C@@H]1CCCCO[C@H](CN(C)Cc2ccc(C(F)(F)F)cc2)[C@H](C)CN([C@@H](C)CO)C(=O)c2cc(NC(=O)Cc3ccccc3)ccc2O1,18µM*,u,x,26µM*,16µM*,x
CN1CCCC(OC(=O)c2ccccc2F)C1 (stereo not given),5%,i,-1%,i,1%,-5%
CCOc1ccc(CCNC(=O)c2cccc(S(=O)(=O)N3CCCCC3)c2)cc1OCC,-28%,u,7%,6.5µM*,-11%,u
CC(NS(=O)(=O)OCC(Cl)(Cl)Cl)c1ccc(C(C)(C)C)cc1 (stereo not given),29µM*,i,0%,u,u,u
CC(C)c1ccc(Nc2ncnc3onc(-c4ccc(F)cc4)c23)cc1,x,i,x,i,x,x
CCOC(=O)c1ccccc1NC(=O)N(C(C)C)C1CCN(C(C)=O)CC1,x,i,x,i,x,x
CCOc1cc(C2NC(=O)NC2=O)ccc1O (stereo not given),12%,i,-3%,i,21%,-5%
CN1CCN(CCCNC(=O)c2ccc(/C=C3\Oc4ccccc4N(Cc4ccccc4F)C3=O)cc2)CC1,-28%,i,6.5µM*,i,-9%,9.2µM*
N#C/C(=C(/O)COc1ccccc1)c1nc2ccccc2s1,7%,u,u,i,0%,u
Cc1ccc2nc(-c3cccnc3)cc(C(=O)Nc3ccccc3[N+](=O)[O-])c2c1,-8%,x,u,x,-5%,15µM*
O=C(CC1N=C2c3ccccc3N=C(SCc3ccc(Cl)cc3)N2C1=O)NCCc1ccccc1 (stereo not given),x,u,x,i,x,x
COc1ccccc1NCC(O)COc1ccc(C(C)(C)C)cc1 (stereo not given),16µM*,i,2%,i,16µM*,u

# Source: PubChem (National Center for Advancing Translational Sciences (NCATS))
